Compound activity deposited in PubChem by National Center for Advancing Translational Sciences (NCATS).
IL1B secr inh = inflammasome signaling inhibition, IL-1 beta readout; activity change, % at 57.5 µM; THP-1 LPS/ATP IL-1B secretion, AlphaLISA, 16 h; stronger effect = lower value; 360,000 tested, 4.7% active; in the data active = activity change below about -50%; inconclusive = mostly about -30% to -49%
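Secreted IL-1B measured by AlphaLISA bead assay after 16 h compound exposure of THP-1 cells; compounds (final up to 57.5 uM) added 1 h before LPS (250 ng/mL) and ATP (1.25 mM) stimulation; lower signal means less secretion.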
TDP1 cell CPT = growth inhibition of DT40 Tdp1-/-;hTDP1 cells with camptothecin (screen for TDP1 inhibitors) | chicken DT40 Tdp1-/-;hTDP1 cells + 20 nM CPT, ATP luminescence, 48 h | Potency, µM (top dose mostly 46.2 µM), most hits filed as inhibitors | 420,000 tested, 12% active | AID 686979; also: nearly all actives have a fitted effect of over 55% in size
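Cell growth measured by CellTiter-Glo luminescence after a minimum 48 h, 37 C compound exposure with 20 nM CPT in Tdp1-knockout DT40 cells stably expressing hTDP1, seeded 400/well; qHTS titration format.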
TDP1 cell noCPT = qHTS for Inhibitors of human tyrosyl-DNA phosphodiesterase 1 (TDP1): qHTS in cells in absence of CPT; DT40 Tdp1-/- hTDP1 cells, no CPT, ATP luminescence, 48 h; Potency, µM (doses to about 46.2 µM), hits mostly inhibitors; 420,000 tested, 15% active; AID 686978, 2013; also: nearly all actives have a fitted effect of over 55% in size
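Camptothecin absent (DMSO only). Human TDP1-complemented DT40 knockout cells, 400 cells/well, 37 °C for minimum 48 hr; ATP measured via CellTiter-Glo, 30 min dark incubation, luminescence.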
HT1080NT lethal = kills 2HG-producing HT-1080-NT fibrosarcoma cells; HT-1080-NT fibrosarcoma viability, CellTiter-Glo ATP luminescence, 48 h; 360,000 tested, 1.6% active; AID 686970; Potency, µM (highest dose often 46.1 µM), most hits filed as cytotoxic;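 also: NT is the 2HG producing partner of a matched IDH1 knockdown line; nearly all actives have a fitted effect of over 55% in size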
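Toxicity toward the 2HG-producing NT line was scored as %Activity, normalised to DMSO and no-cell wells, from CellTiter-Glo luminescence after 48 hours' treatment.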
HT1080 IDH1KD tx = toxicity to HT-1080 IDH1 knockdown cells (counter line). HT-1080 IDH1 knockdown viability, ATP luminescence, 48 h. Potency, µM (titrated, usually from 46.1 µM), hits mostly cytotoxic. 360,000 tested, 2% active. AID 686971
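Using the IDH1-knockdown HT-1080 line run in the same batch and compound series as the NT line, viability after 48 h at 37 °C was determined by CellTiter-Glo luminescence and expressed as % activity.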
Hits are given with their value; 0 = inactive; ? = inconclusive; - = not tested or not shown; ! = a repeat was not active; [ ] = remark or other dose. Rows were chosen to be rich in hits. Some 19% of all compounds tested hit in one or more screens of this group. Unless noted, calls follow the shape of the dose curve; as a rule, active = well fitted curve in the direction sought with a large enough effect; inconclusive = small, poorly fitted or top-dose-only effect, or another doubt; inactive = no such curve, though single readings can be large; an effect the other way counts as inactive or inconclusive.

SMILES	IL1B secr inh	TDP1 cell CPT	TDP1 cell noCPT	HT1080NT lethal	HT1080 IDH1KD tx
O=C1N[C@@H](c2ccccc2)COC(=O)[C@H](Cc2ccc(F)cc2)CC/C=C/C[C@@H]1CC(=O)N(CCO)Cc1ccccc1	0	?	16µM	?	?
N#C/C(=C\c1ccccc1[N+](=O)[O-])c1nc(C2CC2)cs1	-78	?	?	0	0
O=[N+]([O-])c1ccc(N2CCN(C(=S)NCc3ccc(Cl)cc3)CC2)cc1	-	5.8µM	3.7µM	?	?
CC1=C(C(=O)Nc2ccccc2)C(c2ccccn2)n2nc(SCc3ccccc3)nc2N1 (centres undefined)	-	5.2µM	?	-	-
CCOC(=O)C1(C)CCCCCN1C(=O)c1ccc(OC)cc1 (centres undefined)	0	16µM	?	0	0
CCOc1ccccc1NC(=O)CCCc1nc(-c2ccccc2Cl)no1	-	13µM	?	-	-
CC(=O)Cc1nsc(NC(=O)c2cccs2)n1	0	?	23.1µM	0	0
CCOc1ccccc1C(=O)NCCNC(=O)c1ccccc1OCC	0	0	0	0	?
Nc1nc2c(c(=O)[nH]1)N=C(CNc1ccc(C(=O)NC(CCC(=O)O)C(=O)O)cc1)CN2 (centres undefined)	-	0	0	-	-
Cc1cc(Br)c(NC(=O)c2c(-c3c(Cl)cccc3Cl)noc2C)c(Br)c1	0	20.6µM	?	0	0
CC12CC(NC(=O)N1c1cccc(C(=O)NCc3ccc4c(c3)OCO4)c1)c1cc(Cl)ccc1O2 (centres undefined)	?	18.4µM	18.4µM	?	?
CC(Sc1nc(C2CC2)n(-c2ccccc2)n1)C(=O)c1c(N)n(C)c(=O)n(C)c1=O (centres undefined)	0	0	0	0	0
O=C(Cn1c(COc2ccccc2)nc2ccccc21)Nc1cc(Cl)cc(Cl)c1	0	18µM	?	?	?
CC(C)c1cc(C(=O)NNC(=S)NC2CCCCC2)cs1	0	0	0	0	0
CN(C(=O)c1sc2nc(N3CCOCC3)c3c(c2c1N)CCCC3)c1ccccc1	0	?	23.1µM	0	0
CCOC(=O)c1c(C)n(-c2ccccc2)c2ccc(OC(=O)c3ccccc3NC(=O)C(C)(C)C)cc12	-	?	11.6µM	-	-
CCOc1ccc2[nH]c3c(NCCN(CC)CC)ncnc3c2c1	-96.1	0	0	?	?
COC(=O)COc1ccc(NS(=O)(=O)c2cccc([N+](=O)[O-])c2)cc1	-152	0	0	0	0
O=C(c1ccc(NS(=O)(=O)c2ccccc2)cc1)N1CCOCC1	0	0	10.3µM	0	0
CC[C@H](CO)Nc1nc(Nc2cccc(Cl)c2)c2ncn(C(C)C)c2n1	-99	9.2µM	9.2µM	?	?
COc1ccc(/C(C)=N/Nc2cccc(C(=O)O)c2)cc1OC	0	0	0	0	0
CC(C)(C)OC(=O)CC[C@@H](C(=O)N1CCN(C(=O)OC(C)(C)C)CC1)n1cc(C(CO)NC(=O)OC(C)(C)C)nn1 (some centres undefined)	0	0	0	0	0
CCN(CC)C(=O)C1CCN(Cc2cccc(OCc3ccccc3)c2)CC1	0	0	?	0	0
N#Cc1c(NCCN)nc(-c2ccco2)c2c1CCCC2	-105	?	?	?	?
CCn1nnc2cc(C(=O)Nc3ccc(C)c(Cl)c3)ccc21	-	0	0	-	-
SMILES	IL1B secr inh	TDP1 cell CPT	TDP1 cell noCPT	HT1080NT lethal	HT1080 IDH1KD tx
O=C(N/N=C/c1cc(Br)cc(Br)c1O)c1cccc(S(=O)(=O)N2CCOCC2)c1	0	3.7µM	3.7µM	0	?
CC(CNC(=O)Cn1ccc2cc(S(=O)(=O)N3CCCC3)ccc21)c1ccccc1 (centres undefined)	0	18µM	23µM	0	0
O/N=C/c1ccc2ccccc2n1	0	0	0	0	0
COc1cccc(/C=N/NC(=O)c2[nH]c(C)c(C(=O)N/N=C/c3cccc(OC)c3)c2C)c1	0	?	?	0	0
CC1=C(C(=O)Nc2cccnc2)C(c2ccccc2Cl)n2nc(-c3ccccc3)nc2N1 (centres undefined)	-	?	0	-	-
O=C(/C=C/c1ccccn1)c1cc(Br)ccc1O	?	23.1µM	23.1µM	0	0
Cc1ccccc1Cn1c2ccccc2c2cnn(CC(=O)NC(C)CCc3ccccc3)c(=O)c21 (centres undefined)	-	9.2µM	9.2µM	-	-
CC1NC(=O)c2cc3ccccc3cc2-n2c1nc1ccc(F)cc1c2=O (centres undefined)	0	0	0	0	0
Cc1ccc(-c2noc(CCC(=O)N(C)c3ccccc3C)n2)cc1	0	?	15µM	0	0
Cn1ccnc1C(=O)c1cc(SCC(=O)N2CCOCC2)nc2ccccc12	0	0	0	0	0
Cc1cc(=O)oc2c(C)c(OC(C)C(=O)N3CC[C@@]4(O)CCCC[C@H]4C3)ccc12 (some centres undefined)	0	0	0	0	?
CC(C)c1nc(CN(C)C(=O)N[C@H](C(=O)N[C@@H](Cc2ccccc2)C[C@H](O)[C@H](Cc2ccccc2)NC(=O)OCc2cncs2)C(C)C)cs1	-	16.8µM!	21.1µM!	-	-
CC1C(C#N)=C(N)OC2=C1C(=O)CC(c1ccccc1)C2 (centres undefined)	0	0	0	0	0
COCC1CCN(C(=O)c2cc(COc3ccc(C)c(C)c3)on2)C1 (centres undefined)	0	0	0	0	0
O=C(/C=C(\O)c1ccccc1)C(=O)NNC(=O)c1ccccc1[N+](=O)[O-]	0	0	0	0	0
CCC[C@@H](CN1CCC[C@H]1CN1C(N)=NC[C@H]1C(C)C)N1C[C@@H]([C@H](C)CC)N(CCCC2CCCC2)C1=N	0	?	?	0	0
O=C(Nc1ccc(OCC(F)(F)C(F)F)c(C(F)(F)F)c1)c1ccccc1	?	23µM	23µM	?	?
O=c1c2ccccc2oc2cc(NCCCN3CCOCC3)ccc12	-51	?	?	0	0
CCOc1cc(CNC(=O)C2COc3ccccc3C2)cc(OCC)c1OCC (centres undefined)	-	14.6µM	?	-	-
Fc1ccc(C(Nc2ccccn2)c2c[nH]c3ccccc23)cc1 (centres undefined)	0	?	?	0	0
Cc1ccc(C(=O)Nc2ccc(N3CCOCC3)cc2)cc1S(=O)(=O)N1CCCCC1	0	?	?	0	0
O=C(COc1cccnc1[N+](=O)[O-])N1CCC(Cc2ccccc2)CC1	-68	?	?	0	0
O=S(=O)(c1ccc(F)cc1)N1CCCNCC1	0	0	0	0	0
O=C(NC(Cc1ccccc1)c1nc2ccccc2[nH]1)c1ccc(Cl)c([N+](=O)[O-])c1 (centres undefined)	-165	10µM	23µM	21µM	?
C=CC(=O)Nc1cccc(Oc2ccnc3[nH]ccc23)c1	0	?	?	0	0
